In PubChem BioAssay:
For some of these results: Potency and affinity values are given separately. The source made the active and inactive calls.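 Rule for the calls, unless noted: active = compound raising the membrane signal above positive-control mean plus 3 SD in both repeats, and a primary screen hit; inactive = the rest.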

What was measured:
[1] = tested on: TRPC4 beta (transient receptor potential cation channel C4), mouse; test: activators of mouse TRPC4 channel, confirmation, cell-based, Fluo4 calcium, HEK293 TRPC4beta/mu-opioid, duplicates, 10 µM (AID 2426;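 active = fluorescence ratio normalized to control raised more than 50% in primary screen plus both repeat runs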;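 for activation: percent rise of integrated ratio over buffer wells lacking compound which define 0%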); conditions: Fluo4 calcium fluorescence, at 10 µM; active compounds read high
[2] = tested on: transient receptor potential cation channel C4 beta (TRPC4), mouse; test: activators of mouse TRPC4 channel, confirmation, cell-based, second round, Fluo4, HEK293 TRPC4beta/mu-opioid, 1 µM (AID 2461;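 active = primary screen active and over 50% activation in each of two duplicate runs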); conditions: Fluo4 calcium fluorescence, at 1 µM; active compounds read high
[3] = tested on: TRPC4 (transient receptor potential cation channel C4 beta), mouse; test: positive allosteric modulators of mouse TRPC4, confirmation, cell-based, second round, Fluo-4, HEK293 TRPC4beta/mu-opioid, 1 µM (AID 2554;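 active = primary screen hit whose fluorescence ratio, in both repeats, exceeds the weak agonist control mean by 3 SD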); conditions: DAMGO EC20, Fluo-4 calcium flux, at 1 µM; active compounds read high
[4] = tested on: TRPC4 beta (transient receptor potential cation channel C4), mouse; test: positive allosteric modulators of mouse TRPC4, confirmation, cell-based, Fluo-4, HEK293 TRPC4beta/mu-opioid (AID 2555;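 active = primary screen hit whose calcium fluorescence ratio, in both repeats, exceeds the weak agonist control mean by 3 SD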); conditions: DAMGO EC20, Fluo-4 calcium flux, at 10 µM; active compounds read high
[5] = molecular target: Short transient receptor potential channel 4 (Mus musculus) (UniProt Q9QUQ5); test: inhibitors of mouse TRPC4 channel, confirmation, cell-based, Fluo4, HEK293 TRPC4beta/mu-opioid (AID 2636;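 active = calcium signal cut by more than 3 SD below the full-agonist control yet still positive, in both repeats and the earlier primary screen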); conditions: DAMGO, Fluo4 calcium flux, at 10 µM; active compounds read high
[6] = molecular target: Short transient receptor potential channel 4 (Mus musculus) (UniProt Q9QUQ5); test: inhibitors of mouse TRPC4 channel, confirmation, cell-based, second round, Fluo4, HEK293 TRPC4beta/mu-opioid, 1 µM (AID 2637;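 active = calcium signal ratio cut to more than 3 SD under the fully stimulated control mean yet still positive, in both repeats and the primary screen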); conditions: Fluo4 calcium flux, DAMGO, at 1 µM; active compounds read high
[7] = molecular target: Short transient receptor potential channel 4 (Mus musculus) (UniProt Q9QUQ5); test: mouse TRPC4 channel activators, dose response, cell-based, HEK293 TRPC4/mu-opioid, Fluo-4 calcium (AID 434937;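 active = primary screen activator hit with a dose response curve and TRPC4 channel activation at any tested dose; inactive = no activation, no dose response, or not a primary hit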)
[8] = molecular target: Short transient receptor potential channel 4 (Mus musculus) (UniProt Q9QUQ5); test: TRPC4 positive allosteric modulators, dose response, cell-based, HEK293 TRPC4/mu-opioid, Fluo-4 calcium, EC20 DAMGO (AID 434941;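 active = earlier screen potentiator hit that boosts the TRPC4 ion channel at some dose, with a dose response; inactive = no potentiation, no dose response, or not a prior hit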;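 note: calcium entry triggered by an EC20 dose of DAMGO at the co-expressed mu-opioid receptor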)
[9] = molecular target: Short transient receptor potential channel 4 (Mus musculus) (UniProt Q9QUQ5); test: mouse TRPC4 channel inhibitors, dose response, cell-based, HEK293 TRPC4/mu-opioid, Fluo-4 calcium (AID 434942;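 active = primary screen inhibitor hit that blocks the TRPC4 channel at some tested dose, yielding a dose curve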)
[10] = molecular target: Short transient receptor potential channel 6 (Mus musculus) (UniProt Q61143); test: inhibition of mouse TRPC6 channel, confirmation, selectivity assay for TRPC4 inhibitor project, cell-based, HEK293, membrane potential dye, duplicate (AID 434948;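 active = active in primary screen and both duplicates, each dropping signal beyond three positive-control SD with fluorescence still positive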); conditions: HEK293 TRPC6, membrane potential dye fluorescence, at 10 µM, stimulated with maximal-effect acetylcholine; active compounds read high
[11] = molecular target: Short transient receptor potential channel 6 (Mus musculus) (UniProt Q61143); test: activation of mouse TRPC6 channel, confirmation, selectivity assay for TRPC4 activator project, cell-based, HEK293, membrane potential dye, duplicate (AID 434950;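 active = membrane potential signal rise above negative control mean plus 3 SD in both duplicates, also active in the earlier TRPC4 screen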); conditions: HEK293 TRPC6, membrane potential fluorescence, at 10 µM; active compounds read high
[12] = molecular target: Short transient receptor potential channel 6 (Mus musculus) (UniProt Q61143); test: TRPC6 potentiation by TRPC4 potentiator hits, confirmation, selectivity assay for TRPC4 potentiator project, HEK293 cells, membrane potential dye, duplicate (AID 434952); conditions: HEK293 TRPC6, membrane potential dye fluorescence, at 10 µM, maximal acetylcholine added after compound; active compounds read high
[13] = molecular target: Short transient receptor potential channel 4 (Mus musculus) (UniProt Q9QUQ5); test: calcium flux activators in TRPC4/5HT1a cells, counter-screen for TRPC4 activator project, cell-based, second counter screen, HEK293 TRPC4/5HT1a, Fluo-4 (AID 434977;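 active = calcium signal rise above buffer-control mean plus 5 SD in both duplicates, and also a hit in the primary screen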;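 for activation: plate controls were assay buffer for no effect and maximal serotonin response for full effect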); conditions: Fluo-4 calcium flux, at 10 µM; active compounds read high
[14] = calcium flux inhibitors in TRPC4/5HT1a cells, confirmation, counter-screen for TRPC4 inhibitor project, cell-based, second counter screen, HEK293 TRPC4/5HT1a, Fluo-4 (AID 434978;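 active = primary screen active whose calcium signal fell more than 3 SD beyond the full-serotonin control mean in both duplicate plates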;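 for outcome: serotonin given first at submaximal then at maximal dose after compound preincubation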); conditions: Fluo-4 calcium flux, at 10 µM, serotonin added to trigger calcium flux; active compounds read high
[15] = tested on: TRPC4 (mouse), co-expressed with 5HT1a in HEK293; test: calcium flux potentiators in TRPC4/5HT1a cells, confirmation, counter-screen for TRPC4 potentiator project, cell-based, second counter screen, HEK293 TRPC4/5HT1a, Fluo-4 (AID 434979;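 active = signal rise over 3 SD above mean of control wells given weak agonist, in both repeats and first screen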); conditions: Fluo-4 calcium flux, at 10 µM, serotonin added at its EC20 dose; active compounds read high
[16] = calcium flux activation in mu-opioid HEK293 cells, confirmation, counter-screen for TRPC4 activator project, cell-based, HEK293 mu-opioid receptor line (AID 449723;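 active = hit in primary screen, with calcium signal over 5 SD above buffer well mean in both duplicates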;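 note: counter screen cells carry the mu-opioid receptor alone and lack TRPC4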); conditions: Fluo-4 calcium fluorescence, at 10 µM; active compounds read high
[17] = calcium flux enhancement in mu-opioid HEK293 cells, confirmation, counter-screen for TRPC4 allosteric potentiator project, cell-based, HEK293 mu-opioid receptor line (AID 449724;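 active = calcium signal rise more than 3 SD above the low-dose agonist control mean, in both duplicate plates and the primary screen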); conditions: Fluo-4 calcium flux, at 10 µM, compound added before EC20 DAMGO stimulus; active compounds read high

Sequence of Short transient receptor potential channel 4 (Mus musculus) (Q9QUQ5 whole entry, looked up): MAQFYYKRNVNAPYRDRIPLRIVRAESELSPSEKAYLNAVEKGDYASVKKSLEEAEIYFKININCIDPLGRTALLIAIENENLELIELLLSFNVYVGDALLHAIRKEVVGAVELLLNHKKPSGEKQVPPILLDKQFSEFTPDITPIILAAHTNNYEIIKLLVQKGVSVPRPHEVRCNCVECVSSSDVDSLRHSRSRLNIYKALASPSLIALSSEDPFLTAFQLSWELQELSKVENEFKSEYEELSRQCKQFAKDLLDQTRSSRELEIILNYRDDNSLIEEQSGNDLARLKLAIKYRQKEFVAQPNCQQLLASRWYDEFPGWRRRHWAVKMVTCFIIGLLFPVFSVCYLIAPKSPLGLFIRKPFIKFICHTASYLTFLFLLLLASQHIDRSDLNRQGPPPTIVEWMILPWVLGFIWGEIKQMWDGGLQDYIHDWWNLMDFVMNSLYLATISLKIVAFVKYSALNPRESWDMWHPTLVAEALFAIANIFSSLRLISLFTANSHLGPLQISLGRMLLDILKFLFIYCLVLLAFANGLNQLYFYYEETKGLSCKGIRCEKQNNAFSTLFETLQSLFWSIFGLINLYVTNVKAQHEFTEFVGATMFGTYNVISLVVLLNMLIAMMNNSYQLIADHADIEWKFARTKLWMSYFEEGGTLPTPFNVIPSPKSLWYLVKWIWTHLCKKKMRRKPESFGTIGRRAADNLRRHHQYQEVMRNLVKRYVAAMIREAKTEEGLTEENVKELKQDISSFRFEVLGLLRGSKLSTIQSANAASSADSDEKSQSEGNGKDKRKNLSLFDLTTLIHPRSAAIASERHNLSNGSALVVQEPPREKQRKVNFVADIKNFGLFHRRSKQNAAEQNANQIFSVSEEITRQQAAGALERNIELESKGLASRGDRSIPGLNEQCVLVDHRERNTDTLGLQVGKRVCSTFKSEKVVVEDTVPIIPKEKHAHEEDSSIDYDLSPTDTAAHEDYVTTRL
Sequence of Short transient receptor potential channel 6 (Mus musculus) (Q61143 whole entry, looked up): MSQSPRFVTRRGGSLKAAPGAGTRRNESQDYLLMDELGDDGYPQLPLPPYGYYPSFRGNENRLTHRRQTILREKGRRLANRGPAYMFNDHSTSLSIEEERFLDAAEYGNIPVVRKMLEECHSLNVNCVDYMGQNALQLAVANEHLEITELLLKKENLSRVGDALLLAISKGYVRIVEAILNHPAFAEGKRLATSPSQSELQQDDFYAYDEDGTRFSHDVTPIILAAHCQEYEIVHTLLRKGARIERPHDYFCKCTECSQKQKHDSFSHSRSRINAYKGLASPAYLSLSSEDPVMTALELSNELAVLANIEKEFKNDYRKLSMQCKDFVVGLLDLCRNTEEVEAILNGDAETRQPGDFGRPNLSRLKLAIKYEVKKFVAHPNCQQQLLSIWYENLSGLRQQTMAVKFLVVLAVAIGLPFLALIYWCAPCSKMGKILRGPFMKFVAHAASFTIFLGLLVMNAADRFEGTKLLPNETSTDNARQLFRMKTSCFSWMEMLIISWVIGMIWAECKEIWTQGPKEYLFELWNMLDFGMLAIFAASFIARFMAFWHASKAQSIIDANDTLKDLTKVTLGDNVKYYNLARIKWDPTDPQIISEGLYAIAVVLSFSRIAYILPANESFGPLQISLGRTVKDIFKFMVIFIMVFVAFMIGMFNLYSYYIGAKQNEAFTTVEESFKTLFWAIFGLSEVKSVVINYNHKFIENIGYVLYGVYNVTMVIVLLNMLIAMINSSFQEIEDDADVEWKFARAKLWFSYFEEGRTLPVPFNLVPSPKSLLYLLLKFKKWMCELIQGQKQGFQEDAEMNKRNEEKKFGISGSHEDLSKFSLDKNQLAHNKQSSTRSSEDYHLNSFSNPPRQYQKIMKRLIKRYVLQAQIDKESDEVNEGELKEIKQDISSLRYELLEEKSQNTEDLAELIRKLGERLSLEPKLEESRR

O=C(COc1ccc(Br)cc1Cl)c1ccc[nH]1
active: inhibition [5] 89% | inhibition [14] 43.7%
inactive: outcome [1] | outcome [2] | outcome [3] | outcome [4] | outcome [6] | outcome [7] | outcome [8] | outcome [9] | outcome [10] | outcome [11] | outcome [12] | outcome [13] | outcome [15] | outcome [16] | outcome [17]

Cc1ccc(/C=N/NC(=O)C2COc3ccccc3O2)s1 (stereo not drawn)
inactive: outcome [1] | outcome [2] | outcome [3] | outcome [4] | outcome [5] | outcome [6] | outcome [7] | outcome [8] | outcome [9] | outcome [10] | outcome [11] | outcome [12] | outcome [13] | outcome [14] | outcome [16] | outcome [17]
active: potentiation [15] 22.2%

CC(=O)N1N=C(c2c(-c3ccccc3)c3cc(C)ccc3[nH]c2=O)CC1c1ccco1 (stereo not drawn)
active: potentiation [4] 10% | potentiation, percent of control [12] 186% | potentiation [15] 15.5%
inactive: outcome [1] | outcome [2] | outcome [3] | outcome [5] | outcome [6] | outcome [7] | outcome [8] | outcome [9] | outcome [10] | outcome [11] | outcome [13] | outcome [14] | outcome [16] | outcome [17]

Cc1ccc(C)n1-c1nnc(N2CCC(C(=O)NCCCN3CC(C)CC(C)C3)CC2)s1 (stereo not drawn)
active: activation [1] 67% | activation [13] 20.3%
inactive: outcome [2] | outcome [3] | outcome [4] | outcome [5] | outcome [6] | outcome [7] | outcome [8] | outcome [9] | outcome [10] | outcome [11] | outcome [12] | outcome [14] | outcome [15] | outcome [16] | outcome [17]

CC(=O)c1ccc(N2CCN(c3ccc(S(=O)(=O)NCCCN(C)C)cc3[N+](=O)[O-])CC2)cc1
active: potentiation [3] 12% | potentiation [4] 19% | potentiation [15] 14.6%
inactive: outcome [1] | outcome [2] | outcome [5] | outcome [6] | outcome [7] | outcome [8] | outcome [9] | outcome [10] | outcome [11] | outcome [12] | outcome [13] | outcome [14] | outcome [16] | outcome [17]

CCNC(=S)N/N=C/c1cc(C)n(-c2ccc(Cl)cc2)c1C
inactive: outcome [1] | outcome [2] | outcome [3] | outcome [5] | outcome [6] | outcome [7] | outcome [8] | outcome [9] | outcome [10] | outcome [11] | outcome [12] | outcome [13] | outcome [14] | outcome [16] | outcome [17]
active: potentiation [4] 19% | potentiation [15] 17.3%

CCN1CCN(C(=O)c2cc(-c3ccc(Cl)s3)nc3ccccc23)CC1
inactive: outcome [1] | outcome [2] | outcome [3] | outcome [5] | outcome [6] | outcome [7] | outcome [8] | outcome [9] | outcome [10] | outcome [11] | outcome [12] | outcome [13] | outcome [14] | outcome [16] | outcome [17]
active: potentiation [4] 148% | potentiation [15] 37%

COc1cc2cc(C)c(SCC(=O)N3CCN(C(=O)c4ccco4)CC3)nc2cc1OC
inactive: outcome [1] | outcome [2] | outcome [3] | outcome [4] | outcome [5] | outcome [6] | outcome [7] | outcome [8] | outcome [9] | outcome [10] | outcome [11] | outcome [12] | outcome [13] | outcome [14] | outcome [15] | outcome [16] | outcome [17]

OC(CNCCC(c1ccccc1)c1ccccc1)COc1ccccc1 (stereo not drawn)
inactive: outcome [1] | outcome [2] | outcome [3] | outcome [4] | outcome [5] | outcome [6] | outcome [7] | outcome [8] | outcome [9] | outcome [10] | outcome [11] | outcome [12] | outcome [13] | outcome [14] | outcome [15] | outcome [16] | outcome [17]

Cc1ccc(C)c2[nH]c(=O)c(C(c3nnnn3C3CCCC3)N3CCOCC3)cc12 (stereo not drawn)
inactive: outcome [1] | outcome [2] | outcome [3] | outcome [4] | outcome [5] | outcome [6] | outcome [7] | outcome [8] | outcome [9] | outcome [10] | outcome [11] | outcome [12] | outcome [13] | outcome [14] | outcome [15] | outcome [16] | outcome [17]

CC(C)c1ccccc1NC(=S)NN(Cc1ccccc1)c1ccccc1
inactive: outcome [1] | outcome [2] | outcome [3] | outcome [5] | outcome [6] | outcome [7] | outcome [8] | outcome [9] | outcome [10] | outcome [11] | outcome [12] | outcome [13] | outcome [14] | outcome [16] | outcome [17]
active: potentiation [4] 10% | potentiation [15] 43.9%

C/C(=N/Nc1ccnc2cc(Cl)ccc12)c1ccc(N)cc1
inactive: outcome [1] | outcome [2] | outcome [3] | outcome [4] | outcome [5] | outcome [6] | outcome [7] | outcome [8] | outcome [9] | outcome [10] | outcome [11] | outcome [12] | outcome [13] | outcome [14] | outcome [15] | outcome [16] | outcome [17]

Cc1ccc(NC(=O)C2CCC(CNC(=O)[C@@H]3Cc4ccccc4CN3)CC2)cc1 (stereo partly drawn)
inactive: outcome [1] | outcome [2] | outcome [3] | outcome [4] | outcome [5] | outcome [6] | outcome [7] | outcome [8] | outcome [9] | outcome [10] | outcome [11] | outcome [12] | outcome [13] | outcome [14] | outcome [15] | outcome [16] | outcome [17]

c1ccc(C(c2nnnn2C2CCCC2)N2CCN(c3ccccc3)CC2)cc1 (stereo not drawn)
inactive: outcome [1] | outcome [2] | outcome [3] | outcome [4] | outcome [5] | outcome [6] | outcome [7] | outcome [8] | outcome [9] | outcome [10] | outcome [11] | outcome [12] | outcome [13] | outcome [14] | outcome [15] | outcome [16] | outcome [17]
